Test [1] addresses human AKT serine/threonine Kinase 1 (AKT1), AKT1 (gene 207) (UniProt P31749). Put plainly: NVS_ENZ_hAKT1: NovaScreen (NVS) Enzymatic Assay for human AKT serine/threonine Kinase 1 (AKT1) (AID 2283138). Put shortly:
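Signal loss relative to DMSO, measured by fluorescence after electrophoretic separation of substrate and product, indicates inhibition of recombinant enzyme. Readings at 1 h; screening at 25 uM, follow-up curves up to 50 uM.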

For test [2], the target named is human Acetylcholinesterase (AChE), ACHE (gene 43) (UniProt P22303). Kind of test: NVS_ENZ_hAChE: NovaScreen (NVS) Enzymatic Assay for human Acetylcholinesterase (AChE) (AID 2283129). Put shortly: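 Cell-free colorimetric enzyme-activity assay; compounds read 0.33 hour after dosing, loss of signal vs DMSO baseline. Primary screen in duplicate at 25 uM single concentration, with active compounds retested in concentration series.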

Test [3] has as its target rat CYP2A1, Cyp2a1 (gene 24894) (UniProt P11711). Kind of test: NVS_ADME_rCYP2A1: NovaScreen (NVS) CYP450-related Enzyme Activity (ADME) Assay for rat CYP2A1 (AID 2283114; active = hit-call score of the fitted dose curve at least 0.9, where 1 is the maximum; inactive = score below 0.9). A digest of the protocol:
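Recombinant rat CYP2A1, cell-free, fluorogenic substrate turnover read by fluorescence intensity 0.75 h after dosing. Primary screen at 10 uM in duplicate; actives rerun as concentration-response up to 20 uM; loss of signal versus acetonitrile control.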

The target in test [4] is rat CYP2A2, Cyp2a2 (gene 24895) (UniProt P15149). Put plainly: NVS_ADME_rCYP2A2: NovaScreen (NVS) CYP450-related Enzyme Activity (ADME) Assay for rat CYP2A2 (AID 2283116). A digest of the protocol:
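Cell-free recombinant rat CYP2A2 activity with fluorogenic substrate, fluorescence read 0.2 h after dosing. Chemicals screened at 10 uM in duplicate, hits then run in concentration-response up to 20 uM; signal loss versus acetonitrile baseline.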

In test [5] the target is rat CYP2C11, Cyp2c11 (gene 29277) (UniProt P08683). Kind of test: NVS_ADME_rCYP2C11: NovaScreen (NVS) CYP450-related Enzyme Activity (ADME) Assay for rat CYP2C11 (AID 2283118). Put shortly:
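Cell-free recombinant rat enzyme with fluorescent substrate; readout 0.33 h after dosing, loss of signal versus acetonitrile control. Initial duplicate single-point at 10 uM; actives rerun in concentration series.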

In test [6] the target is rat CYP2C12, Cyp2c12 (gene 25011) (UniProt P11510). Kind of test: NVS_ADME_rCYP2C12: NovaScreen (NVS) CYP450-related Enzyme Activity (ADME) Assay for rat CYP2C12 (AID 2283119). A digest of the protocol: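 Cell-free recombinant rat CYP2C12 activity read by fluorescence 0.5 h after dosing; loss of signal versus acetonitrile control. Primary screen in duplicate at 10 uM; actives then run in concentration-response format.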
Sequence of rat CYP2C12, Cyp2c12 (gene 25011) (P11510 whole entry, looked up): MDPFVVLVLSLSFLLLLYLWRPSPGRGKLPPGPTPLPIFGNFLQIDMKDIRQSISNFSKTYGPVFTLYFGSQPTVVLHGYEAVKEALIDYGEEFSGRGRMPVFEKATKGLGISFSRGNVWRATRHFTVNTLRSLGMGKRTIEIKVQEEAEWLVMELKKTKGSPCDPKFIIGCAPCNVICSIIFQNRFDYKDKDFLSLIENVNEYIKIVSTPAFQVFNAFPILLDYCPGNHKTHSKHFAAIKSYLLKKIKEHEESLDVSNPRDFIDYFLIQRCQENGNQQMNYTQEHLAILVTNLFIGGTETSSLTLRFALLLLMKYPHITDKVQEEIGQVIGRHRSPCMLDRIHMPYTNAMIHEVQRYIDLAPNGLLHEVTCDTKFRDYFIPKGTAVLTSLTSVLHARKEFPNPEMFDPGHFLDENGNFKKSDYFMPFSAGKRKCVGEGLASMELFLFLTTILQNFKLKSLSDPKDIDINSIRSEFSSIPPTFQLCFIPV

The test system of test [7] is rat CYP2C6, gene 293989. Kind of test: NVS_ADME_rCYP2C6: NovaScreen (NVS) CYP450-related Enzyme Activity (ADME) Assay for rat CYP2C6 (AID 2283120). A digest of the protocol:
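Cell-free recombinant rat CYP2C6 with fluorogenic substrate, read by fluorescence 1 h after dosing; acetonitrile as negative control. Primary screen at 10 uM in duplicate, actives then in concentration-response up to 20 uM.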

Test [8] concerns the target rat CYP2C13, Cyp2c13 (gene 171521) (UniProt P20814). Put plainly: NVS_ADME_rCYP2C13: NovaScreen (NVS) CYP450-related Enzyme Activity (ADME) Assay for rat CYP2C13 (AID 2283121). Put shortly: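 Recombinant rat CYP2C13 with fluorogenic substrate, 0.75 h cell-free incubation; primary screen in duplicate at 10 uM, actives followed in concentration series. Fluorescence loss relative to acetonitrile control indicates inhibition.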

The subject of test [9] is rat CYP3A1, gene 25642. Kind of test: NVS_ADME_rCYP3A1: NovaScreen (NVS) CYP450-related Enzyme Activity (ADME) Assay for rat CYP3A1 (AID 2283126). Put shortly:
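Cell-free recombinant CYP assay with fluorescent substrate, read 0.5 h after dosing. Screened at 10 uM in duplicate, hits at up to 20 uM in concentration-response; loss of signal versus acetonitrile baseline.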

In test [10] the target is rat CYP3A2, Cyp3a2 (gene 266682) (UniProt P05183). Put plainly: NVS_ADME_rCYP3A2: NovaScreen (NVS) CYP450-related Enzyme Activity (ADME) Assay for rat CYP3A2 (AID 2283128). Put shortly: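 Cell-free rat CYP3A2 enzyme assay with fluorescent substrate, read 0.5 h after dosing. Primary duplicate screen at 10 uM; actives run in concentration-response up to 20 uM, relative to acetonitrile baseline.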
Sequence of rat CYP3A2, Cyp3a2 (gene 266682) (P05183 whole entry, looked up): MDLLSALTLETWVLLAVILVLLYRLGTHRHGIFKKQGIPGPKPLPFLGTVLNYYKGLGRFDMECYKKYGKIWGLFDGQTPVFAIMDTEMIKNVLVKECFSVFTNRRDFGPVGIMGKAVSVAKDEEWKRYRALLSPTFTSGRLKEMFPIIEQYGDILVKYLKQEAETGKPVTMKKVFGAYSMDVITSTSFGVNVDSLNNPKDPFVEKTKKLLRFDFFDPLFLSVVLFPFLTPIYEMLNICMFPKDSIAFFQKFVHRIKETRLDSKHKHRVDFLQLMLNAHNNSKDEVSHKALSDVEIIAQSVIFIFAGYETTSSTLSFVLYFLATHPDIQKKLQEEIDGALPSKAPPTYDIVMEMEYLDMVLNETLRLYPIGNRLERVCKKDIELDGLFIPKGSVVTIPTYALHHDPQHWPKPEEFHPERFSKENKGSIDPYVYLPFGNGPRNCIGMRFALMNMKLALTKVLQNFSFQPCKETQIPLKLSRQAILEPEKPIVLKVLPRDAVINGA

Test [11] addresses human Caspase 5 (CASP5), CASP5 (gene 838) (UniProt P51878). Kind of test: NVS_ENZ_hCASP5: NovaScreen (NVS) Enzymatic Assay for human Caspase 5 (CASP5) (AID 2283137). Put shortly:
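Cell-free protease assay with bacterially expressed CASP5 and a fluorescent substrate, measured at 2 h. Values fitted relative to DMSO as baseline, from concentration-response series topping at 50 uM.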

Test [12] addresses human Beta-secretase (BACE), BACE1 (gene 23621) (UniProt P56817). Kind of test: NVS_ENZ_hBACE: NovaScreen (NVS) Enzymatic Assay for human Beta-secretase (BACE) (AID 2283140).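 Also: hits are inhibitors that reduce fluorescent substrate signal versus DMSO.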 A digest of the protocol:
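Recombinant BACE1 (SF9 extract) incubated with compound and fluorescent substrate, 1 h. Plates carried positive and DMSO negative controls. Initial single dose 25 uM, duplicate; confirmation by concentration series.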

The target in test [13] is rat CYP2D1, Cyp2d1 (gene 266684) (UniProt P10633). Kind of test: NVS_ADME_rCYP2D1: NovaScreen (NVS) CYP450-related Enzyme Activity (ADME) Assay for rat CYP2D1 (AID 2283122). Put shortly:
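Cell-free fluorescence enzyme-activity assay on extracted rat CYP2D1 protein, read 0.75 h after dosing. Primary screen in duplicate at 10 uM; qualifying chemicals then run in concentration-response to 20 uM max, loss-of-signal versus acetonitrile baseline.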

Test [14] deals with human AKT serine/threonine Kinase 2 (AKT2), AKT2 (gene 208) (UniProt P31751). Put plainly: NVS_ENZ_hAKT2: NovaScreen (NVS) Enzymatic Assay for human AKT serine/threonine Kinase 2 (AKT2) (AID 2283141). A digest of the protocol: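 Cell-free fluorescence/electrophoretic mobility shift readout of recombinant human AKT2 activity, 1 h after chemical dosing. Duplicate primary screen at 25 uM, then singleton concentration-response up to 50 uM; loss of signal versus DMSO baseline.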

For test [15], the target named is human AMP-activated Protein Kinase, alpha 1 (AMPKa1), PRKAA1 (gene 5562) (UniProt Q13131). Put plainly: NVS_ENZ_hAMPKa1: NovaScreen (NVS) Enzymatic Assay for human AMP-activated Protein Kinase, alpha 1 (AMPKa1) (AID 2283130). A digest of the protocol: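 Recombinant human AMPKα1 activity was measured cell-free by fluorescent substrate conversion with electrophoretic mobility-shift separation, 1 h after dosing. Duplicate single-point screening was at 25 uM; actives (≥30% inhibition) were retested in concentration-response up to 50 uM.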

For test [16], the target named is rat CYP1A2, Cyp1a2 (gene 24297) (UniProt P04799). Kind of test: NVS_ADME_rCYP1A2: NovaScreen (NVS) CYP450-related Enzyme Activity (ADME) Assay for rat CYP1A2 (AID 2283115). Put shortly: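 Cell-free recombinant rat enzyme with fluorogenic substrate, read by fluorescence intensity 1 hour after dosing. Loss of signal versus acetonitrile negative control; primary screen at 10 uM in duplicate, actives followed in concentration series.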

Molecules are shown by their SMILES. Where “and” joins values, the source holds several entries; their conditions need not be identical. Identical values can stand only once. Records with an inconclusive call do not appear. A structure can be active in one record and inactive in another. Calls of active or inactive are those of the source. The calls were made as follows, unless noted: active = hit-call score of the fitted dose curve at least 0.9, where 1 is the maximum; inconclusive = response in the unintended direction; inactive = score below 0.9.

The results in this text go back to PubChem BioAssay (EPA / NIEHS).

Sequence of rat CYP2C11, Cyp2c11 (gene 29277) (P08683 whole entry, looked up): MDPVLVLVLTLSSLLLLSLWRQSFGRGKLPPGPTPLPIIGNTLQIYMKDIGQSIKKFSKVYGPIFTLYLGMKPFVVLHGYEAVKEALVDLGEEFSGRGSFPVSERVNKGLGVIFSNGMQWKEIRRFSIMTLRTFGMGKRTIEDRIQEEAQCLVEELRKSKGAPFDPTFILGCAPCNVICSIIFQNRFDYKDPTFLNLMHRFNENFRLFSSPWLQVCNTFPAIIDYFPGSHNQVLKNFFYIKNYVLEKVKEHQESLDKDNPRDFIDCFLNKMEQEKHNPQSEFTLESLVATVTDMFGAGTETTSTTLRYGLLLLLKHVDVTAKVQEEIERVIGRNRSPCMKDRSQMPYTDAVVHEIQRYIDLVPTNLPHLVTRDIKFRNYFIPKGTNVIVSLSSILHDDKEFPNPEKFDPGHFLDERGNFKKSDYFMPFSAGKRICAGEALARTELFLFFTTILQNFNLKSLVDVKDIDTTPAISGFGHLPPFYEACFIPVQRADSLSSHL
Sequence of rat CYP2A2, Cyp2a2 (gene 24895) (P15149 whole entry, looked up): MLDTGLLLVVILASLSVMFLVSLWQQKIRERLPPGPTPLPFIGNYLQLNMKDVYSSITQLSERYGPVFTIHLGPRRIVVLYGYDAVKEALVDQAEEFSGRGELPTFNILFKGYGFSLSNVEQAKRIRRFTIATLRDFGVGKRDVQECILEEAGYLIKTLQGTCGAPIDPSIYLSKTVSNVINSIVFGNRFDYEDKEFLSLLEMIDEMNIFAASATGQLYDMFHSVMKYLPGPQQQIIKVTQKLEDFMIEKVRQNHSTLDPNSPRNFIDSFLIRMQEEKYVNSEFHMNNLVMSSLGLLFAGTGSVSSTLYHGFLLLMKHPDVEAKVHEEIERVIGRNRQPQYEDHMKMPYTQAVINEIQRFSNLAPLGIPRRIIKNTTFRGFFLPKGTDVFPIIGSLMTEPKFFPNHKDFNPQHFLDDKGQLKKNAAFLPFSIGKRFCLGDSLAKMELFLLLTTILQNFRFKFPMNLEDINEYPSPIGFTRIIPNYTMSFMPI
Sequence of rat CYP2C13, Cyp2c13 (gene 171521) (P20814 whole entry, looked up): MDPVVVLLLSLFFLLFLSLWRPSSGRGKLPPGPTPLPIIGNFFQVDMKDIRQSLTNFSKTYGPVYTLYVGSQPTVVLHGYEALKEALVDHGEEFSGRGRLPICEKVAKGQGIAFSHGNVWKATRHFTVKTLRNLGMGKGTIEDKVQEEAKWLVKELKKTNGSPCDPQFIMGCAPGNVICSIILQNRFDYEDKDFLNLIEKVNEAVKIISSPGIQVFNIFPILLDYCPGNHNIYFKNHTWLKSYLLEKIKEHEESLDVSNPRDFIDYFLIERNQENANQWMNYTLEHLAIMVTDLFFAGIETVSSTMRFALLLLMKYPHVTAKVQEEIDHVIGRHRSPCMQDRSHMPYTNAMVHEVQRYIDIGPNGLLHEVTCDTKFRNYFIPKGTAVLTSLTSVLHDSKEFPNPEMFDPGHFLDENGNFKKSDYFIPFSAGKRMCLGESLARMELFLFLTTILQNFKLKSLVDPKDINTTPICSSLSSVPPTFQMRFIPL
Sequence of human AKT serine/threonine Kinase 1 (AKT1), AKT1 (gene 207) (P31749 whole entry, looked up): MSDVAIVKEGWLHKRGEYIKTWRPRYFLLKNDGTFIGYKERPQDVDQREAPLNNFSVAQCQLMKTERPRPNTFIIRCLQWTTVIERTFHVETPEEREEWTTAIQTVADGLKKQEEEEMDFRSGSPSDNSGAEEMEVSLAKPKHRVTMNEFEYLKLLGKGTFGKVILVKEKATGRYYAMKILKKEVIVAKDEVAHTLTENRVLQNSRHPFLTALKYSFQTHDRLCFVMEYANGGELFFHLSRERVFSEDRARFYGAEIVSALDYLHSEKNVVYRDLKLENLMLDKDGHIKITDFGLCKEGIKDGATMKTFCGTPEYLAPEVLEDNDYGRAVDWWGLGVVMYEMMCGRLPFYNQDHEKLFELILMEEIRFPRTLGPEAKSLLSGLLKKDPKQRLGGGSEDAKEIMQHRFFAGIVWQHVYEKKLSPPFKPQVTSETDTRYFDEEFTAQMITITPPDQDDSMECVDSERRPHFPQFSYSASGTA
Sequence of rat CYP2D1, Cyp2d1 (gene 266684) (P10633 whole entry, looked up): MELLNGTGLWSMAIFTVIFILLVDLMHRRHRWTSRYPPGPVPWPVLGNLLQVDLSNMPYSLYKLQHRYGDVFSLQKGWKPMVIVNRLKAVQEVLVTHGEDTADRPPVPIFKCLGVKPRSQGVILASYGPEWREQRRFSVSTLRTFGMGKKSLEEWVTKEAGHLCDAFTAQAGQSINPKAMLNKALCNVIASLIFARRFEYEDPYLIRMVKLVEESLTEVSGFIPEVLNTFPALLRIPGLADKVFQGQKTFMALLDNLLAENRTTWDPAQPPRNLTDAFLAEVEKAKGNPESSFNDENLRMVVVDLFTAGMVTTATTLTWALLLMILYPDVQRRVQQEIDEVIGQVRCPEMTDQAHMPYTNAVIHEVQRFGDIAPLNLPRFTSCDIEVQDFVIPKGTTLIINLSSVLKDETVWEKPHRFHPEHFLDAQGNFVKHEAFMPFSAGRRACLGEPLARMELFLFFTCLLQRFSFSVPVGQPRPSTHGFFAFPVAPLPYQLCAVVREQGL
Sequence of rat CYP2A1, Cyp2a1 (gene 24894) (P11711 whole entry, looked up): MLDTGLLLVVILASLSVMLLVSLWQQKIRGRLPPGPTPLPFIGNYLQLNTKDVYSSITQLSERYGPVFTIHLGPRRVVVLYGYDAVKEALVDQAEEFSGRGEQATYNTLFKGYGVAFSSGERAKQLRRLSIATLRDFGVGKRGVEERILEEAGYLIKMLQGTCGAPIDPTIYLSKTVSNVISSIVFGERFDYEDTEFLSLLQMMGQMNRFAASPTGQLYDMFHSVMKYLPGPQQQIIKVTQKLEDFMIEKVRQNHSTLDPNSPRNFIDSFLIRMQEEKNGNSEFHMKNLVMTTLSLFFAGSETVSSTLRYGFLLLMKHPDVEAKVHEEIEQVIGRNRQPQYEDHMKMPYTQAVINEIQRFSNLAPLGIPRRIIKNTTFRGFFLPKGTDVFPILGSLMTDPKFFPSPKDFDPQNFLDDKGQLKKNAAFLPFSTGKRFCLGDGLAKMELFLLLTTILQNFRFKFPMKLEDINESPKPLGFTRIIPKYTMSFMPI
Sequence of human Caspase 5 (CASP5), CASP5 (gene 838) (P51878 whole entry, looked up): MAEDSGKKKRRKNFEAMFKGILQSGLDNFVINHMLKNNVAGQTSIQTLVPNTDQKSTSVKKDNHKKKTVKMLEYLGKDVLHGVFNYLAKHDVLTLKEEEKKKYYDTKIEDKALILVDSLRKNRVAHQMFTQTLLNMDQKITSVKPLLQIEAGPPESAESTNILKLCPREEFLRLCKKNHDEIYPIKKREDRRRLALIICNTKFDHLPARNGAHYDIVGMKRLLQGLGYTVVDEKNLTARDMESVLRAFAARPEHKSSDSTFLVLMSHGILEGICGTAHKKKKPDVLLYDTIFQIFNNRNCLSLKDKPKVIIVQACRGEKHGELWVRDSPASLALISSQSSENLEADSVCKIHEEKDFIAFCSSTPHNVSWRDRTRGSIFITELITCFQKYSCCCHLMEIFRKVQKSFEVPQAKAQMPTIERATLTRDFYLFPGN
Sequence of human Beta-secretase (BACE), BACE1 (gene 23621) (P56817 whole entry, looked up): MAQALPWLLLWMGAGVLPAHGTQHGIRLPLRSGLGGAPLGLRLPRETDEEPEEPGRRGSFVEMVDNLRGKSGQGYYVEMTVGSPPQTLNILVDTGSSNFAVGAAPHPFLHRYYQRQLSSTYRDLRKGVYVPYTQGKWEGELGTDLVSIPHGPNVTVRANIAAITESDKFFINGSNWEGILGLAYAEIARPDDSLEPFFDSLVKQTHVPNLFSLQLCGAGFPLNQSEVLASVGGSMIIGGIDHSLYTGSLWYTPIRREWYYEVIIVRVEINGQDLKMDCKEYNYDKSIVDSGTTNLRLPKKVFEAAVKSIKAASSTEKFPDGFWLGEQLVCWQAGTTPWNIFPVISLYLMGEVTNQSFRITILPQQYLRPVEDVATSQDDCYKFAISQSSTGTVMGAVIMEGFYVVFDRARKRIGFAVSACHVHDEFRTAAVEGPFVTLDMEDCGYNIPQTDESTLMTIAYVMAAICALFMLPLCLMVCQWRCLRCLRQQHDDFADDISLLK

With `CCCCNC(=O)n1c(NC(=O)OC)nc2ccccc21`, in [1], the call was inactive.

As to `O=C(O)c1nc(Cl)ccc1Cl`, the result in [2] was inactive.

In general, AC50 refers to the concentration giving half of the maximal activity seen. For the compound `CCOC(=O)CC(SP(=S)(OC)OC)C(=O)OCC` (centres undefined), the AC50 in test [3] was 5520 nM (active); in test [4] it was 2590 nM (active); in [5], 399 nM (active); in test [6], 6050 nM (active); in test [7], 50.1 nM (active); in [8], 8120 nM (active). The results for the AC50 in test [9] and in test [10] were 1880 nM (active) and 306 nM (active), respectively.

On to `N#Cc1cc(Br)c(O)c(Br)c1`, for which, in test [1], the result was inactive.

On to `COc1nc(NC(C)C)nc(NC(C)C)n1`, for which, in test [11], the call was inactive.

`Oc1ccccc1-c1ccccc1`: the outcome in test [4] and in [1] was inactive.

For the compound `COc1ccc(C(c2ccc(OC)cc2)C(Cl)(Cl)Cl)cc1`, the outcome in test [3], in [4], in test [5], in [6], in [8] and in test [9] was inactive. Besides, the compound was classed as inactive in [10]. The AC50 in [7] was 9600 nM (active); in test [11], 25000 nM (active); in test [12], 33.9 µM (active).

On to `COC(=O)C(C)Oc1ccc(Oc2ccc(Cl)cc2Cl)cc1` (centres undefined), for which the AC50 in test [12] was 5.69 µM (active) and 16.3 µM (active) and 5.37 µM (active).

In the case of `OC(c1ccc(Cl)cc1)(c1cncnc1)c1ccccc1Cl` (centres undefined), the AC50 in [3] was 4330 nM (active); in [4] it was 53.4 nM (active); in [5], 6580 nM (active); in test [6], 3990 nM (active); in test [7], 1390 nM (active); in [13] it was 7230 nM (active). The AC50 is 2920 nM (active) in test [9] and 5570 nM (active) in test [10].

Regarding `CCOC(=O)C(Cl)Cc1cc(-n2nc(C)n(C(F)F)c2=O)c(F)cc1Cl` (centres undefined), the call in test [3] and in [13] was inactive.

As for `CS/C(C)=N/OC(=O)N(C)SN(C)C(=O)O/N=C(\C)SC`, the AC50 in [5] was 3660 nM (active); in [6], 1120 nM (active); in test [7], 3630 nM (active); in [10] it was 3390 nM (active); in [2] it was 4850 nM (active). Further, in [14], the call was inactive.

With `CC1COC(Cn2cncn2)(c2ccc(Oc3ccc(Cl)cc3)cc2Cl)O1` (centres undefined), the AC50 was 140 nM (active) in test [3]; 127 nM (active) in test [4]; 1730 nM (active) in [5]; 1080 nM (active) in test [6]; 1560 nM (active) in test [7]; 1430 nM (active) in test [8]. Further, the AC50 in test [13] is 685 nM (active); in [9] it was 628 nM (active); in test [10] it was 1350 nM (active). Besides, the compound was called inactive in [1].

As to `CO/C=C(/C(=O)OC)c1ccccc1Oc1cc(Oc2ccccc2C#N)ncn1`, the AC50 in [3] is 3830 nM (active); in [5], 2810 nM (active); in [7], 2120 nM (active); in test [13], 5450 nM (active); in test [9], 5800 nM (active); in test [10], 6600 nM (active). Further, the AC50 in test [1] is 14700 nM (active). In addition, the result in test [15], in test [11] and in test [1] was inactive.

For `N#CC(CCc1ccc(Cl)cc1)(Cn1cncn1)c1ccccc1` (centres undefined), the outcome in test [3] was inactive. The AC50 is 20 nM (active) in test [4]; 267 nM (active) in test [5]; 250 nM (active) in [6]; 1440 nM (active) in [7]; 449 nM (active) in [9].

`Fc1ccc(Oc2ccnc3cc(Cl)cc(Cl)c23)cc1`: in [5], the AC50 was 15600 nM (active).

In the case of `Cc1c(F)c(F)c(COC(=O)C2C(/C=C(\Cl)C(F)(F)F)C2(C)C)c(F)c1F` (centres undefined), the compound was called inactive in test [12].

`COC(=O)N(OC)c1ccccc1COc1ccn(-c2ccc(Cl)cc2)n1`: the AC50 in test [5] was 809 nM (active); in [9] it was 1290 nM (active); in [12] it was 11.6 µM (active). Further, in [13], the compound was classed as inactive.

For the compound `O=C(Nc1ccccc1)Nc1ccnc(Cl)c1`, the compound was classed as inactive in test [16] and in test [11]. For the same compound, the AC50 was 10000 nM (active) in test [8], 10000 nM (active) in [13], 6440 nM (active) in test [10] and 5.29 µM (active) in test [12].
